RORgamma inh: qHTS for inhibitors of ROR gamma transcriptional activity | AID 2551, 2010 | Potency, µM (doses to about 53.6 µM), for the others: at the highest dose activity change, negative = inhibition, usual class: inhibitors | Drosophila S2 Gal4-RORgamma UAS-luciferase reporter, 20 h | 310,000 tested, 5.4% active; also: nearly all actives have a fitted effect of over 60% in size
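Using a luciferase readout, inhibitors were identified by reduced reporter activity in Drosophila cells coexpressing a copper-inducible Gal4–ROR gamma fusion and UAS-driven Photinus luciferase, incubated 20 hr after 700 uM copper sulfate.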
ALDH1A1 inh: qHTS Assay for Inhibitors of Aldehyde Dehydrogenase 1 (ALDH1A1). Potency, µM (doses to about 75.3 µM), inactives show top-dose activity, negative = inhibition, actives largely listed as inhibitors. Aldehyde dehydrogenase 1A1 (Homo sapiens), P00352. 220,000 tested, 7.3% active. Purified ALDH1A1, NADH fluorescence, propionaldehyde substrate; active = well fitted inhibition curve with a large enough effect, not every such curve was filed as active; inconclusive = small, poorly fitted or top-dose-only effect, or another doubt; inactive = no such curve, though single readings can be large or run the other way;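 also: plate controls were no enzyme wells and a reference inhibitor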
Target sequence (P00352 whole entry, looked up): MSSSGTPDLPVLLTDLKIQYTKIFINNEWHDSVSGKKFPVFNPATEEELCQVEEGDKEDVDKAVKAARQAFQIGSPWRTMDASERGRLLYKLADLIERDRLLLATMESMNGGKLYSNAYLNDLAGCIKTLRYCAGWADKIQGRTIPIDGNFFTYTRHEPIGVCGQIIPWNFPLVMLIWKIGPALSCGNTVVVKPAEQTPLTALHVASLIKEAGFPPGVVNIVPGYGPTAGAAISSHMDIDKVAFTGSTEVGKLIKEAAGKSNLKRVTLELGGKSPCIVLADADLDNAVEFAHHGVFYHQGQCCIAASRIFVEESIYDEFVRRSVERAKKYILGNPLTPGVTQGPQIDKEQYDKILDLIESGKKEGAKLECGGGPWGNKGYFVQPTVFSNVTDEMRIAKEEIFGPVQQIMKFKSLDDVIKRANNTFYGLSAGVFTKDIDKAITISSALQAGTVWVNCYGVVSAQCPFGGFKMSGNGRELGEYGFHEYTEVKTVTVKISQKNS
Gal4-VP16 FLuc: VP16 counterscreen qHTS for inhibitors of ROR gamma transcriptional activity; Drosophila S2 Gal4-VP16 UAS-luciferase, luminescence, 20 h; Potency, µM (titrated, usually from 53.6 µM), for inactives: at the highest dose activity, negative = inhibition, hits mostly inhibitors; 310,000 tested, 3.5% active; AID 2546, 2010;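 also: Gal4-VP16 expression switched on by copper sulfate through the metallothionein promoter; nearly all actives have a fitted effect of over 50% in size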
PLK1 PBD block: qHTS for Inhibitors of PLK1-PDB (polo-like kinase 1 - polo-box domain): Primary Screen; 360,000 tested, 2.8% active; AID 720504, 2013; Plk1 PBD binding of FITC phosphopeptide, fluorescence polarization; Potency, µM, for inactives: max response, negative = inhibition, hits mostly inhibitors; Serine/threonine-protein kinase PLK1 (Homo sapiens), P53350; also: series mostly up to about 57 µM; nearly all actives have a fitted effect of over 65% in size
Sfp inh: qHTS Assay for Inhibitors of Bacillus subtilis Sfp phosphopantetheinyl transferase (PPTase). 4'-phosphopantetheinyl transferase ffp (Bacillus subtilis), Q9F4F7. Biochemical Sfp PPTase activity, qHTS. Potency, µM, inactives show largest response in the series, negative = inhibition, actives largely listed as inhibitors. 310,000 tested, 3.5% active. AID 1490, 2009;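 also: the enzyme is Sfp with the accession as filed and its product quenches rhodamine fluorescence; 0% = enzyme reaction without inhibitor and -100% = no enzyme wells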
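Sfp 15 nM + cpd, 15 min RT; start w/ rhodamine-CoA 5 uM, BHQ-2-YbbR 12.5 uM (final); 50 mM Hepes pH 7.6, 10 mM MgCl2, 0.01% NP-40, 0.01% BSA; read 525/598 nm at 0 and 30 min.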
* hit, by the source's call; ? = inconclusive; · = no result shown; [ ] = dose if it differs, or a comment. A selection: hits, their analogues and other compounds. The true share with any hit is near 12%. Unless noted, calls follow the shape of the dose curve; as a rule, active = well fitted curve in the direction sought with a large enough effect; inconclusive = small, poorly fitted or top-dose-only effect, or another doubt; inactive = no such curve, though single readings can be large; an effect the other way counts as inactive or inconclusive. Unless noted, % is scaled to controls: 0 for no effect and ±100 for the full control effect; potency is read from the fitted curve at half-maximal effect.

SMILES	RORgamma inh	ALDH1A1 inh	Gal4-VP16 FLuc	PLK1 PBD block	Sfp inh
O=C1/C(=C/Nc2ccc3c(c2)OCO3)CCc2ccccc21	-71.4%	10µM*	11.2µM*	-18.0%	35.5µM*
Clc1cccc(Oc2cnns2)c1Cl	-10.5%	?	-20.4%	3.36µM*	-16.0%
O=C(O)c1ccc(-c2ccc(/C=c3/sc4nc5ccccc5n4c3=O)o2)cc1Cl	-25.7%	·	-23.6%	-25.9%	50.1µM*
NCCCCCc1nnc(SCc2cccc(Cl)c2)o1	5.62µM*	-0.2%	2.82µM*	-2.3%	8.4%
COCCn1nnnc1CN(Cc1cccnc1)Cc1cc2cc(OC)ccc2[nH]c1=O	23.2%	?	1.1%	2.0%	-8.1%
COc1ccc(N2C(=O)CC(N3CCN(c4ccc(S(=O)(=O)N5CCCC5)cc4)CC3)C2=O)cc1 (centres undefined)	19.6%	22.4µM*	-12.2%	0.4%	-6.8%
Fc1ccc(Cc2nnc(-c3cccs3)o2)cc1	?	-0.9%	6.6%	-2.2%	1.8%
Cc1ncc(CC(=O)n2cc(C(=O)c3cc(F)ccc3O)cn2)s1	?	7.94µM*	0.9%	-16.5%	-5.9%
CCOc1cc(NC(=S)NCC2CCCO2)c(OCC)cc1NC(=O)CC(C)C (centres undefined)	11.2µM*	?	-13.3%	-10.2%	7.9%
O=C1OC(Nc2ncccn2)c2ccccc21 (centres undefined)	-6.0%	10.6%	1.0%	-6.8%	14.7%
O=C(N/N=C/c1ccc[nH]1)c1c[nH]c2ccccc12	·	·	·	1.1%	5.1%
COc1ccccc1-c1cnc(C(O)c2cccc(CN3CCCCC3)c2)[nH]1 (centres undefined)	·	·	·	6.1%	·
CNCC(=O)NC(CCCN=C(N)N)C(=O)NC(C(=O)NC(Cc1ccc(O)cc1)C(=O)NC(C(=O)NC(Cc1cnc[nH]1)C(=O)N1CCCC1C(=O)NC(C)C(=O)O)C(C)C)C(C)C (centres undefined)	-2.7%	·	-8.6%	·	5.6%
Cc1cc(C(=O)Cn2ncc(Cl)c(Cl)c2=O)c(C)n1CC(F)(F)F	?	?	?	-10.5%	5.6%
Cc1cccc(C2NC(=O)c3c(sc(C)c3C)N2)c1O (centres undefined)	-0.7%	?	-12.5%	-20.6%	89.1µM*
CC1=NN(c2cccc([N+](=O)[O-])c2)C(=O)C1	20.3%	?	-9.9%	-1.2%	14.3%
CCN(CC)Cc1c(C(=O)N/N=C/c2cccs2)nnn1-c1nonc1N	?	·	-10.4%	-11.9%	9.7%
O=S(=O)(O)c1ccc2c(c1)-c1nc-2nc2[nH]c(nc3nc(nc4[nH]c(n1)c1ccc(S(=O)(=O)O)cc41)-c1ccc(S(=O)(=O)O)cc1-3)c1ccc(S(=O)(=O)O)cc21	-38.9%	·	-24.2%	·	?
Cc1ccc2c(c1)C(N1CCN(C)CC1)=Nc1cccnc1N2	·	-1.8%	·	·	·
O=C(c1ccccc1)c1c2c(cc3sc4ccccc4[n+]13)-c1cccc3cccc-2c13	?	-7.4%	10µM*	?	?
O=C1CC(N2CCCCCC2)C(=O)N1c1ccc(F)cc1 (centres undefined)	?	12.6µM*	?	-1.8%	-5.5%
O=C(NNC(=S)Nc1cccc(Cl)c1)c1ccccc1OC(F)F	-40.2%	25.1µM*	-17.6%	-26.6%	15.0%
O=C(NNC(=S)Nc1ccccc1)Nc1ccccc1	?	14.1µM*	-21.4%	?	7.08µM*
Cc1cc(C)c(C)c(S(=O)(=O)N2CCN(C(=O)c3ccccc3OCc3c(C)noc3C)CC2)c1C	·	·	·	1.9%	·
CCCCCCn1c(=O)[nH]c2nc3cc(N)c(C)cc3nc2c1=O	1.8%	-0.6%	-13.8%	2.99µM*	?
SMILES	RORgamma inh	ALDH1A1 inh	Gal4-VP16 FLuc	PLK1 PBD block	Sfp inh
CC(C)N(C(=S)NCc1ccccc1)c1ccccc1	7.94µM*	?	?	-11.8%	-26.6%
Cc1ccc(Nc2nc(Cl)nc(NC(C)(C)C)n2)cc1	·	·	·	0.6%	0.7%
O=C(c1cnn2c1NC(c1ccco1)CC2C(F)(F)F)N1CCN(c2cccc(Cl)c2)CC1 (centres undefined)	?	3.16µM*	-14.4%[0.365 µM]	2.1%	-4.6%
Cc1sc(NC(=O)C2CCCO2)c(C#N)c1C (centres undefined)	29.3%	25.1µM*	10.9%	?	14.9%
CCCCCCN1C[C@@H](O)[C@H](n2cc(COC(=O)c3ccccc3)nn2)C[C@@H]1c1ccccc1	·	·	·	0.1%	·
Nc1ncnc2c1ncn2[C@@H]1O[C@H](C(=O)NCC2CCN(Cc3ccccc3)CC2)[C@@H](O)[C@H]1O	·	·	·	-1.0%	·
CCCCC(=O)N(C)c1c(C)nc2ccc(C(=O)Nc3cccc(NS(C)(=O)=O)c3)cn12	·	·	·	-2.3%	·
O=C(CSC1=NNC(c2ccccn2)S1)Nc1ccccc1 (centres undefined)	1µM*	·	2.51µM*	-10.0%	-13.9%
O=C(NNC(=S)Nc1ccccc1)c1cc(Br)ccc1Cl	0.794µM*	·	-16.0%	?	13.5%
COc1ccc(/C=N/NC(=O)c2cnccn2)c(OC)c1OC	3.1%	·	-1.4%	-13.0%	9.4%
CN(C)Cc1nc(-c2cn(C)c3ccccc23)no1	·	?	·	·	-17.9%
O=C1CC(C(=O)N(c2cccc(F)c2)C(C(=O)NC2CCCC2)c2ccccn2)CS1 (centres undefined)	7.0%	10µM*	1.5%	1.3%	-5.0%
CC(C)(C)S(=O)N1Cc2cc(C(=O)N[C@@H]3CCN(Cc4ccccc4)C3)nc(-c3cccc(-c4cc5ccccc5o4)c3)c2[C@@H]1CCO (some centres undefined)	·	·	·	1.2%	·
Cc1ccc(N(Cc2ccc([N+](=O)[O-])cc2)C(=O)c2ccco2)cc1C	-3.2%	?	?	-2.0%	3.8%
O=C(COC(=O)CCC(=O)c1cccs1)Nc1cc(S(=O)(=O)N2CCOCC2)ccc1Cl	38.1%	22.4µM*	17.6%	1.6%	8.1%
Cc1ccc(Nc2nnc(SCC(=O)c3ccc(Br)s3)s2)c(C)c1	35.5µM*	?	?	12.8%	2.2%
Cc1cc(=O)[nH]c(SCC(=O)C23CC4CC(CC(C4)C2)C3)c1C#N	?	3.16µM*	?	23.8µM*	-65.5%
O=C(O)Cc1cn(Cc2ccc(F)cc2)c2ccccc12	15.4%	-5.0%	3.6%	-2.9%	22.7%
O=C(Nc1ccc(NC(=O)C2CC2)nc1)c1cnccn1	10.9%	4.7%	-14.3%	-13.1%	-6.6%
COc1ccc(-c2cc(C(=O)Nc3ccc(OC)c(OC)c3)[nH]n2)c(C)c1	·	·	·	-9.4%	·
CCOc1ccc(N=C2NC(=O)S/C2=C\c2ccc(Cl)cc2)cc1	-10.0%	2.2%	-4.0%	-15.1%	5.5%
CCCCC(=O)NC(c1ccc(Cl)cc1)c1ccc2cccnc2c1O (centres undefined)	·	·	·	26.7µM*	·

High-throughput results: PubChem BioAssay, National Center for Advancing Translational Sciences (NCATS)
